Assay results from PubChem BioAssay (Tox21).
Inconclusive results are not listed. Where a call stands in place of a potency, no number is given. Activity calls are given as the source filed them. Calls come from the whole dose curve.

assay: qHTS assay to identify small molecule agonists of the hypoxia (HIF-1) signaling pathway - cell viability counter screen (AID 1224844); conditions: HRE-bla ME-180 viability, CellTiter-Glo luminescence, 17 h; series mostly up to 76.8 µM; note: nearly all actives have a fitted effect of over 50% in size
In short: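 Cytotoxicity was measured in parallel with the HRE-driven beta-lactamase readout: after 17 hrs of compound exposure at 37C, HRE-bla ME-180 cells received CellTiter-Glo and luminescence was recorded 30 min later.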

Row | Compound | Potency
1 | CC(C)(C)NCC(O)c1ccc(O)c(CO)c1 (stereo not given) | inactive
2 | C[C@]12C[C@H](O)[C@H]3[C@@H](CCC4=CC(=O)CC[C@@]43C)[C@@H]1CC[C@@H]2C(=O)CO | inactive
3 | NC(=O)NO | inactive
4 | C=C(C)C(N)=O | inactive
5 | Cc1cccc(C)c1O | inactive
6 | C=CCOC(=O)CC(C)C | inactive
7 | O=C(O)CN(CC(=O)O)CC(=O)O | inactive
8 | CC(C)CC(C)CC(O)CC(C)C (stereo not given) | inactive
9 | CCCCNC(=O)NS(=O)(=O)c1ccc(N)cc1 | inactive
10 | CCCCCCCCOc1ccc(C(=O)c2ccccc2)c(O)c1 | inactive
11 | N[C@@H](Cc1c[nH]c2ccccc12)C(=O)O | inactive
12 | C[C@]12CC[C@@H]3c4ccc(O)cc4C[C@@H](CCCCCCCCCS(=O)CCCC(F)(F)C(F)(F)F)[C@H]3[C@@H]1CC[C@@H]2O (stereo not given in full) | inactive
13 | O=c1cc[nH]c(=O)[nH]1 | inactive
14 | N[C@@H](Cc1c[nH]c2ccc(O)cc12)C(=O)O | inactive
15 | CC(=O)c1ccc(S(=O)(=O)NC(=O)NC2CCCCC2)cc1 | inactive
16 | CCCCCCCC(=O)OCC(O)CO (stereo not given) | inactive
17 | OCCCc1ccccc1 | inactive
18 | CN/C(=C\[N+](=O)[O-])NCCSCc1ccc(CN(C)C)o1 | inactive
19 | CC1(C)O[C@@H]2[C@@H](CO[C@@]3(COS(N)(=O)=O)OC(C)(C)O[C@@H]23)O1 | inactive
20 | NC(=O)OCC(COC(N)=O)c1ccccc1 | inactive
21 | C=C(C)OC(C)=O | inactive
22 | O=C1CCCCCN1 | inactive
23 | NC(=O)N1c2ccccc2C=Cc2ccccc21 | inactive
24 | Cn1cnc2c1c(=O)[nH]c(=O)n2C | inactive
25 | Cc1cccc2ccccc12 | inactive
26 | CC(C)Cc1ccc(C(C)C(=O)O)cc1 (stereo not given) | inactive
27 | CN(C)C=O | inactive
28 | CC(=O)Oc1ccccc1C(=O)O | inactive
29 | CCN(CC)CCOC(=O)c1ccc(N)cc1 | inactive
30 | Cc1cnc(NC(=O)C2=C(O)c3ccccc3S(=O)(=O)N2C)s1 | inactive
